We go through 30 compounds from PubChem BioAssay (NCATS).

“And” between values parts separate entries of the source, which are not always exact repeats. Equal entries are not always repeated. A number with no mark means an inactive call. Results filed as inconclusive are left out. The source made the active and inactive calls. Unless noted, the call rests on the fitted dose curve; in most records, active means well fitted curve in the direction sought with a large enough effect; inconclusive means small, poorly fitted or top-dose-only effect, or another doubt; inactive means no such curve, though single readings can be large; an effect the other way counts as inactive or inconclusive.

The test system of one assay is astro (control astrocytes). Description: Drug repurposing screens with cells derived from glioblastoma tumor samples (AID 1345199). Further: nearly all actives have a fitted effect of over 40% in size. Further: potency means the concentration at half of the fitted maximal effect. On activity, negative = cell killing: on the % scale 0 is the no-effect control and ±100 the full control effect. Particulars: viability, ATP luminescence, 48 h; series mostly up to 45.9 µM. The method in brief:
(§1)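 Primary testing used CD133+ neurospheres from four GBM patients, seven concentrations, 48 h exposure and ATP-based viability; confirmation added three slower-growing patient lines.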

Experiment in assay [1]: as above
As to conditions: GBM patient neurospheres viability, ATP luminescence, 48 h. The method in brief:
as §1

The nature of assay [2]: qHTS assay to identify inhibitors of the type 1 interferon - major histocompatibility complex class I in skeletal muscle: Counter screen cell viability and HiBit confirmation (AID 1347412). Further: potency means the concentration at half of the fitted maximal effect. On activity change, negative = inhibition: on the % scale 0 is the no-effect control and ±100 the full control effect. On all read-outs here: nearly all actives have a fitted effect of over 60% in size. As to conditions: iHSKM muscle cells + IFN-b, HiBiT or CellTiter-Glo, 24 h; for activity change, negative = inhibition: Viability, at 45.9 µM (top of the series). The method, boiled down:
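Myoblasts (C25cl48, HLA-B HiBiT) seeded in medium without dexamethasone, IFN-b 4 ng/ml added except unstimulated columns; 1 hr later compounds pinned (12-pt 1:3, top 46 uM final). Incubated 24 hrs, lysed 10 min, luminescence measured.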
Background: qHTS replaces the single test concentration by a dilution series.

For assay [3], the target named is Nuclear receptor subfamily 1 group I member 2 (Rattus norvegicus) (UniProt Q9R1A7). Description: qHTS assay for small molecule activators of the rat pregnane X receptor (rPXR) signaling pathway (AID 651751; call rule not given here; further: 0% is about no effect). As to conditions: rPXR reporter cells, luciferase (One-Glo), 24 h.
A short description of assay [4]: qHTS assay for small molecule activators of the human pregnane X receptor (PXR) signaling pathway (AID 720659; call rule not given here; further: 0% is about no effect). Particulars: DPX-2 HepG2 CYP3A4-luciferase, 24 h; series mostly up to 92.3 µM.
Setting [5] is: at 46.1 µM (top of the series), tumour line C.
[6] abbreviates: at 45.9 µM (top of the series), tumour line B.
[7] abbreviates: at 45.9 µM (top of the series), tumour line D.
Setting [8] is: at 46 µM (top of the series), tumour line A.

Sequence of Nuclear receptor subfamily 1 group I member 2 (Rattus norvegicus) (Q9R1A7 whole entry, looked up): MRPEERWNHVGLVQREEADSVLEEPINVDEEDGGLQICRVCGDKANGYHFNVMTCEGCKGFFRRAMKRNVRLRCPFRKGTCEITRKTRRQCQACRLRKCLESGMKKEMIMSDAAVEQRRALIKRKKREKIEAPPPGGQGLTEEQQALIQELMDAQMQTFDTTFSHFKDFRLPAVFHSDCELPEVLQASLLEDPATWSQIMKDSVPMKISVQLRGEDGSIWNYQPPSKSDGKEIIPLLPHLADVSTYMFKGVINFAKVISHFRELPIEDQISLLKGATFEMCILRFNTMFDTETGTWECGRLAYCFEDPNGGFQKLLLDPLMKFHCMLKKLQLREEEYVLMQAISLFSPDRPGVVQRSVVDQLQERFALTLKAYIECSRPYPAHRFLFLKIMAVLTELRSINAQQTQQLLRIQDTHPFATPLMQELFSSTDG

As to `CCOc1ccc(N=Nc2ccc(N)cc2N)cc1`, in the assay on astro, the Potency is 2.51 µM (active).
Still for that read-out and setting: in the case of `CCNC(=O)[C@@H]1CCCN1C(=O)[C@H](CCCN=C(N)N)NC(=O)[C@H](CC(C)C)NC(=O)[C@@H](Cc1c[nH]c2ccccc12)NC(=O)[C@H](Cc1ccc(O)cc1)NC(=O)[C@H](CO)NC(=O)[C@H](Cc1c[nH]c2ccccc12)NC(=O)[C@H](Cc1cnc[nH]1)NC(=O)[C@@H]1CCC(=O)N1` it was 8.91 µM (active); in that of `CC[C@@H](C(=O)[C@@H](C)[C@@H](O)[C@H](C)CCc1ccc(C)c(O)c1C(=O)O)[C@H]1O[C@](CC)([C@H]2CC[C@](O)(CC)[C@H](C)O2)C[C@@H]1C`, 7.08 µM (active).
With `CC(C)(C)NC(=O)[C@@H]1C[C@@H]2CCCC[C@@H]2CN1C[C@@H](O)[C@H](Cc1ccccc1)NC(=O)[C@H](CC(N)=O)NC(=O)c1ccc2ccccc2n1`, the activity, negative = cell killing in assay [1] (setting [5]) is 7.54%. In assay [1] (tumour line A), the Potency was 4.47 µM (active). In addition, the Potency entry in the assay on astro is “inactive”.
In the case of `CO/N=C(\C(=O)N[C@@H]1C(=O)N2C(C(=O)O)=C(CSc3cnns3)CS[C@H]12)c1csc(N)n1`, the activity, negative = cell killing in assay [1] (setting [6]) was -0.235%; in assay [1] (setting [7]), 11.9%. In addition, the Potency result in the assay with astro is “inactive”.
Regarding `O=S(=O)(O)c1cc(O)c2c(N=Nc3ccc(Nc4ccccc4)c4c(S(=O)(=O)O)cccc34)cc(S(=O)(=O)O)cc2c1`, the Potency with astro was 14.1 µM (active).
For the compound `COc1cc(-c2ccc(-[n+]3nc(-c4ccccc4)nn3-c3ccc([N+](=O)[O-])cc3)c(OC)c2)ccc1-[n+]1nc(-c2ccccc2)nn1-c1ccc([N+](=O)[O-])cc1`, the Potency with astro was 3.55 µM (active).
Still for that read-out and setting: as for `CCCCCCOc1ccc(C(=N)N(CCCC)CCCC)c2ccccc12`, the figure is 17.8 µM (active); as for `CC[C@@H](C(=O)O)[C@@H]1O[C@@H]([C@@H](C)[C@H](O)[C@H](C)C(=O)[C@H](CC)[C@H]2O[C@]3(C=C[C@@H](O)[C@]4(CC[C@@](C)([C@H]5CC[C@](O)(CC)[C@H](C)O5)O4)O3)[C@H](C)C[C@@H]2C)[C@@H](C)C[C@@H]1C`, 0.794 µM (active).
In the case of `C=C1CC[C@@H]2[C@](C)(CO)[C@H](O)CC[C@@]2(C)[C@@H]1C/C=C1/C(=O)OC[C@H]1O`, the figures for the Potency (in the assay with astro; in assay [2] (HiBiT)) were 25.1 µM (active) and 12.5 µM (active), respectively. In addition, the activity change, negative = inhibition in assay [2] was -7.87%.
On to `CCCCC/C=C\C/C=C\CCCCCCCC(=O)O`, for which the activity, negative = cell killing in assay [1] (setting [6]) is -6.32%; in assay [1] (setting [7]), -10.3%; in assay [1] (setting [5]), 11.8%. Moreover, the Potency entry in the assay with astro was “inactive”. In addition, the max response in assay [3] was 6.19% and -3.59%. Also, the compound was classed as inactive in assay [4].
Regarding `CC(C)=O`, the activity, negative = cell killing in assay [1] (setting [6]) is -1.76%; in assay [1] (setting [7]), -10.6%; in assay [1] (setting [5]) it was -8.82%. Also, the Potency entry in the assay with astro was “inactive”. In addition, in assay [3], the max response is 2.78%. Moreover, the compound was classed as inactive in assay [4].
Regarding `COc1cc2c(cc1O)CCN[C@]21CS[C@@H]2c3c(OC(C)=O)c(C)c4c(c3[C@H](COC1=O)N1[C@@H]2[C@H]2c3c(cc(C)c(OC)c3O)C[C@@H]([C@@H]1O)N2C)OCO4`, the Potency with astro was 8.91 µM (active) and 14.1 µM (active).
Turning to `O=CCCCC=O`, the values for the activity, negative = cell killing in assay [1] (setting [6]), in assay [1] (setting [7]) and in assay [1] (setting [5]) were -2.9%, -3.77% and -3.46%, respectively. Moreover, in the assay on astro, the Potency entry is “inactive”. Also, in assay [3], the max response is 2.91%. The call in assay [4] was inactive.
As for `C[C@@H]1CCN(C(=O)CC#N)C[C@@H]1N(C)c1ncnc2[nH]ccc12`, the activity change, negative = inhibition in assay [2] was -5.51%.
Consider `Cc1cc(/C=C/c2ccc3cc(N(C)C)ccc3[n+]2C)c(C)n1-c1ccccc1`, for which the activity, negative = cell killing in assay [1] (at 20 µM (top of the series), tumour line C) is -11.8%. For the same compound, the Potency in the assay on astro was 11.2 µM (active).
On to `CCCCCCCCCCCCCC[n+]1ccc(C)cc1`, for which the Potency with astro was 3.16 µM (active).
For `C[C@H]1C[C@H]2[C@@H]3CCC4=CC(=O)C=C[C@]4(C)[C@@]3(F)[C@@H](O)C[C@]2(C)[C@@]1(O)C(=O)CO`, the activity, negative = cell killing in assay [1] (setting [6]) is -16%; in assay [1] (setting [7]), -25%; in assay [1] (setting [8]) it was -24.5%. For the same compound, the Potency entry in the assay with astro is “inactive”.
`CCCCC(=O)OCC(=O)[C@]1(O)Cc2c(O)c3c(c(O)c2[C@@H](O[C@H]2C[C@H](NC(=O)C(F)(F)F)[C@H](O)[C@H](C)O2)C1)C(=O)c1c(OC)cccc1C3=O`: the Potency with astro was 2.24 µM (active).
For `CCCCCCCCCCCC[n+]1ccc2ccccc2c1`, the Potency in the assay with astro was 5.01 µM (active).
As to `C#C[C@]1(O)CC[C@H]2[C@@H]3CCC4=CCCC[C@@H]4[C@H]3C(=C)C[C@@]21CC`, the Potency with astro was 35.5 µM (active).
Take `Cc1ccccc1`: the activity, negative = cell killing is 6.08% in assay [1] (setting [6]), -15.8% in assay [1] (setting [7]) and 2.61% in assay [1] (setting [5]). The Potency entry in the assay with astro was “inactive”. In assay [3], the max response was -1.25% and 0.145%. Besides, the result in assay [4] was inactive.
For the compound `CO[C@H](C(=O)[C@@H](O)[C@@H](C)O)C1Cc2cc3cc(O[C@H]4C[C@@H](O[C@H]5C[C@@H](O)[C@H](O)[C@@H](C)O5)[C@@H](O)[C@@H](C)O4)c(C)c(O)c3c(O)c2C(=O)[C@H]1O[C@H]1C[C@@H](O[C@H]2C[C@@H](O[C@H]3C[C@](C)(O)[C@H](O)[C@@H](C)O3)[C@H](O)[C@@H](C)O2)[C@H](O)[C@@H](C)O1` (some centres undefined), in the assay on astro, the Potency was 0.112 µM (active).
The same measure, in the same setting: in the case of `CC[C@@]1(O)C(=O)OCc2c1cc1n(c2=O)Cc2cc3c([N+](=O)[O-])cccc3nc2-1` it was 1.26 µM (active); in that of `O=C(Nc1cccc(C(F)(F)F)c1)c1cc(Br)cc(Br)c1O`, 2.51 µM (active).
`COC(C(=O)C(O)C(C)O)C1Cc2cc3cc(OC4CC(OC5CC(O)C(O)C(C)O5)C(O)C(C)O4)c(C)c(O)c3c(O)c2C(=O)C1OC1CC(OC2CC(OC3CC(C)(O)C(O)C(C)O3)C(O)C(C)O2)C(O)C(C)O1` (centres undefined): the Potency in the assay with astro is 0.355 µM (active).
Turning to `CCCCC(CC)COC(=O)CC(C(=O)OCC(CC)CCCC)S(=O)(=O)O` (centres undefined), the activity, negative = cell killing in assay [1] (setting [6]) is 1.3%; in assay [1] (setting [8]), -17.3% and -22.7%; in assay [1] (setting [5]), -38.9%. Besides, the Potency result with astro is “inactive”. Also, the max response in assay [3] is 6.97%.
As for `CCN(CC)CCOc1ccc(-c2nc3cc(Cl)ccc3s2)cc1`, the Potency with astro was 20 µM (active).
The same measure, in the same setting: as for `CO[C@H]1C[C@@H]2CC[C@@H](C)[C@@](O)(O2)C(=O)C(=O)N2CCCC[C@H]2C(=O)O[C@H]([C@H](C)C[C@@H]2CC[C@@H](OCCO)[C@H](OC)C2)CC(=O)[C@H](C)/C=C(\C)[C@@H](O)[C@@H](OC)C(=O)[C@H](C)C[C@H](C)/C=C/C=C/C=C/1C`, the figure is 25.1 µM (active).
Still for that read-out and setting: as for `C=C[C@]1(C)C[C@@H](OC(=O)CSC(C)(C)CNC(=O)[C@H](N)C(C)C)[C@]2(C)[C@H](C)CC[C@]3(CCC(=O)[C@H]32)[C@@H](C)[C@@H]1O`, the entry is “inactive”.
